The text below walks through data of the supplement of paper PMC10981050.

The test system of one assay is MARIMO. Kind of assay: cell viability relative to vehicle control; higher = less cytotoxic. As to conditions: 10 µM; SRSF2 genotype: SRSF2 P95H/wt. Summed up: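 Mutant clones made by CRISPR editing and their isogenic wild-type counterparts, from four leukaemia lines, were exposed to a single 10 µM dose of each library compound for 48 h. The supernatant was then removed and CellTiter-Glo luminescence was read. Viability was reported as percent of the on-plate vehicle control.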
As a reminder, the cell viability is a read-out of living cells in per cent, often relative to untreated cells. On to `Nc1ccc(Oc2ccc(-c3ccc(Oc4ccc(N)cc4)cc3)cc2)cc1` [4,4prime-Bis(4-aminophenoxy)biphenyl], for which the cell viability came to 96.9%.

On to `CCCCCOC(=O)Nc1nc(=O)n([C@@H]2O[C@H](C)[C@@H](O)[C@H]2O)cc1F` [Capecitabine (Xeloda)], for which the cell viability stood at 99.7%.

Regarding `C=CC(=O)Nc1cc(Nc2nccc(-n3cc(CN(C)C)c(-c4ccccc4)n3)n2)c(OC)cc1N1CCOCC1`, the cell viability worked out at 76.5%.

The same assay, now with this note: 10 µM; SRSF2 genotype: SRSF2 wt/wt.
With `COc1ccc2cc(C(=O)O)ccc2c1` [6-Methoxy-2-naphthoic acid], the cell viability stood at 99.7%. Turning to `OC[C@H]1O[C@H](OCC2O[C@@H](O)[C@H](O)[C@@H](O)[C@@H]2O)[C@H](O)[C@@H](O)[C@H]1O` (stereo not given in full) [Melibiose], the cell viability was 110%. In the case of `CNC(=O)c1ccc(-c2cnc3ncc(Cc4ccc5ncccc5c4)n3n2)cc1F`, the cell viability was 115%. On to `Nc1cc(C(Cl)=C(Cl)Cl)c(S(N)(=O)=O)cc1S(N)(=O)=O` [Clorsulon], for which the cell viability was determined as 107%.

`C[C@H](CCC(=O)O)[C@H]1CC[C@H]2[C@@H]3C[C@H](O)[C@@H]4C[C@H](O)CC[C@]4(C)[C@H]3CC[C@]12C` [Hyodeoxycholic acid (HDCA)]: the cell viability was 94.3%. For the compound `COc1ccc(C[C@@H]2c3cc(Oc4cc(C[C@@H]5c6cc(OC)c(OC)cc6CCN5C)ccc4O)c(OC)cc3CCN2C)cc1` [Neferine], the cell viability was found to be 120%. Same read-out and setting: as for `CN1CC(O)c2cc(N=NC(N)=O)c(O)cc21` (stereo not given) [Carbazochrome], the figure is 94.8%. With `COc1ccccc1N1CCN(CCN(C(=O)C2CCCCC2)c2ccccn2)CC1`, the cell viability stood at 73%. On to `CCCCCCCCCC[C@H](C(=O)O)[C@]1(C(=O)O)CCC(=O)O1` [Spiculisporic Acid], for which the cell viability came out at 107%.

Take `COc1ncnc(NS(=O)(=O)c2ccc(N)cc2)c1OC` [Sulfadoxine (Sulphadoxine)]: the cell viability is 105%. As for `OCCc1ccc(O)c(O)c1` [Hydroxytyrosol], the cell viability came to 103%. For the compound `CNc1ccc([N+](=O)[O-])c(Nc2ccc3[nH]ncc3c2)n1`, the cell viability turned out to be 60%. On the same count and under the same terms, as for `Cc1cc2c(F)c(Oc3ncnn4cc(OC[C@@H](C)O)c(C)c34)ccc2[nH]1`, the figure is 106%. The same measure, in the same setting: as for `Cc1nc(-c2ccc(OCC(C)C)c(C#N)c2)sc1C(=O)O` [Febuxostat (Uloric)], the figure is 111%. Take `COc1ccc(C(=O)CC(=O)c2ccc(C(C)(C)C)cc2)cc1` [Avobenzone (Parsol 1789)]: the cell viability turned out to be 92.6%. For `Nc1ccc(Cl)cc1C(=O)C(F)(F)F` [4-Chloro-2-(trifluoroacetyl)aniline hydrochl], the cell viability came to 99.5%.

Regarding `NC(=O)OCC(COC(N)=O)c1ccccc1` [Felbamate], the cell viability came to 100%.

Consider `O=C1CCC(N2C(=O)c3ccccc3C2=O)C(=O)N1` (stereo not given) [Thalidomide], for which the cell viability turned out to be 86.4%. Consider `C[C@@]1(CO)C[C@@H](O)C[C@@]2(C)[C@@H]3CC[C@](C)([C@@H](O)CO)C=C3CC[C@H]12` [Kirenol], for which the cell viability was 96.2%. As for `CCC[C@H](NC(=O)/C(C#N)=C/c1cccc(Br)n1)c1ccccc1` [Degrasyn (WP1130)], the cell viability was found to be 1.3%. On to `O=C(Nc1ccccc1)N1CCN(c2nc(-c3ccccc3)ns2)CC1`, for which the cell viability came out at 92.7%. With `CCCCCCCCCC=O` [Decyl aldehyde], the cell viability amounted to 101%.

For `CC1(C)CCC2(C(=O)O)CCC3=C(C(CCl)CC4C3(C)CCC3C4(C)CC(O)C(O)C3(C)C(=O)O)C2C1` (stereo not given) [Senegenin], the cell viability was 108%. With `CS(=O)(=O)Nc1cc2occ(NC=O)c(=O)c2cc1Oc1ccccc1` [Iguratimod], the cell viability came to 107%. Consider `OC[C@H]1O[C@@H](Oc2cc(O)cc(/C=C/c3ccc(O[C@@H]4O[C@H](CO)[C@@H](O)[C@H](O)[C@H]4O)cc3O)c2)[C@H](O)[C@@H](O)[C@@H]1O` [Mulberroside A], for which the cell viability stood at 101%. On to `Cc1ccc(Sc2ccccc2N2CCNCC2)c(C)c1`, for which the cell viability came out at 11.2%.

Turning to `Cc1cc(C(O)=C2C(=O)C(=O)N(CCCN3CCOCC3)C2c2ccncc2)ccc1OCc1ccccc1` (stereo not given), the cell viability was determined as 92.6%. `CCCCCCNC(=O)n1cc(F)c(=O)[nH]c1=O` [Carmofur]: the cell viability stood at 81%. On to `COC(=O)C1=CO[C@@H](O[C@@H]2O[C@H](CO)[C@@H](O)[C@H](O)[C@H]2O)[C@@H]2[C@H](C)O[C@@H](O)C[C@H]12` [Morroniside], for which the cell viability amounted to 97.1%. `Cn1cc(C2=C(c3cccc(N)c3)C(=O)NC2=O)c2ccccc21`: the cell viability was 86%. For the compound `COCC[n+]1c2c(n(Cc3cnccn3)c1C)C(=O)c1ccccc1C2=O` [YM155 (Sepantronium Bromide)], the cell viability stood at 1.06%. With `CCOCc1nc2c(N)nc3ccccc3c2n1CC(C)(C)O` [Resiquimod], the cell viability was 87.6%.
